TLR4 MyD88 comp: TLR4-MyD88 interaction inhibition in cells; O00206+Q99836; HeLa CL3-4 TLR4/MyD88 BLA complementation, FRET ratio; inhibition, % at 8.4 µM; hit rate 0.18% among 200,000; AID 861; in the data active = inhibition above about 25%;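 note: 0% = vehicle and 100% = reference inhibitor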
ABHD5 PLIN5 PPI: ABHD5-PLIN5 protein interaction inhibition. Q00G26+Q8WTS1. Split G. princeps luciferase complementation, luminescence, 4 h. AID 602281. inhibition, % at 4 µM. hit rate 0.78% among 360,000;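 active = inhibition above the mean inhibition across every tested compound plus 3 SD, cut at about 22% in these data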;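 note: 0% = DMSO only wells and the 100% control is not disclosed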
TLR9-MyD88 inh: inhibitors of human TLR9-MyD88 binding | inhibition, % at 4.98 µM | hit rate 0.21% among 340,000 | CHO BLA complementation TLR9-MyD88, CCF4 FRET ratio | AID 504734;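 active = inhibition above the mean over all tested compounds plus 3 SD, cut at about 21% in these data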;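 note: 0% = DMSO only wells and 100% = clavulanate BLA inhibitor control wells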
Exocytosis inh: lytic granule exocytosis inhibition. TALL-104 LAMP-1 surface exposure, flow cytometry; cells stimulated with thapsigargin and PMA. inhibition, % at 10 µM. hit rate 0.66% among 360,000. AID 651702;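 active = inhibition above about 55%, limit read from the data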
B2AR ag: agonists of human beta-2 adrenergic receptor inducing internalization | response, % (no concentration beside the values) | P07550 | AID 504454 | Am2.2-beta2AR cells, FAP receptor internalization, flow cytometry | hit rate 0.43% among 340,000;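 active = response above a set limit, near 3 SD of response in nonfluorescent compounds, cut at about 42% in these data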
NOD2-RIPK2 inh: blocks binding of human NOD2 to RIPK2; O43353; hit rate 0.38% among 360,000; inhibition, % at 4.98 µM; CHO BLA complementation NOD2-RIPK2, CCF4 ratio; AID 624267; in the data active = inhibition above about 21%;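 note: 0% = vehicle only and 100% = reference blocker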
Target sequence (O43353 whole entry, looked up): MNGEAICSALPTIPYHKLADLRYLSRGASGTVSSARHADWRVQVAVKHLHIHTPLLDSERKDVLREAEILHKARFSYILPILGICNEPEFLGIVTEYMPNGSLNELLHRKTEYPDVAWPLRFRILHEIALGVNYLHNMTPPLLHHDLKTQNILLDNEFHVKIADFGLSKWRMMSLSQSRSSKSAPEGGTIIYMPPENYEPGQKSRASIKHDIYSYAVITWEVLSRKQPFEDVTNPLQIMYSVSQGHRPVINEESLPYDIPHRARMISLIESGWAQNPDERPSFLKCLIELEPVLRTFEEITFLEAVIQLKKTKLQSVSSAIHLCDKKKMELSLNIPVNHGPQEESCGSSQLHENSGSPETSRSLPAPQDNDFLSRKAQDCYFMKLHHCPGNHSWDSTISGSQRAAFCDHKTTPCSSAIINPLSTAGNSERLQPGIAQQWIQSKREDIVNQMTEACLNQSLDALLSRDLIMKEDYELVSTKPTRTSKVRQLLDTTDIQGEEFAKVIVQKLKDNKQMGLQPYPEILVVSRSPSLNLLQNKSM
Numbers without * were called inactive; . = no result shown. Sampled rows, rich in hits. Any-hit rate of the full collection: about 2%.

SMILES	TLR4 MyD88 comp	ABHD5 PLIN5 PPI	TLR9-MyD88 inh	Exocytosis inh	B2AR ag	NOD2-RIPK2 inh
O=C1OCCC1=CN1CCCCC1	.	0	4	-4	.	3
COCCn1nnnc1CN(Cc1ccco1)Cc1cc2cc3c(cc2[nH]c1=O)OCO3	7	22*	9	-4	6	18
FC(F)(F)C1=Nc2cccc3cccc(c23)N1	.	-3	-8	-2	82*	-2
CCCCCCCCCCOC(=O)Cn1c(COc2ccccc2)[n+](C)c2ccccc21	.	12	-3	66*	8	0
COc1ccc(C(C[N+](=O)[O-])c2c(-c3ccccc3)cc3ccccn23)c(OC)c1 (configuration not stated)	8	41*	-4	2	30	7
CCCS(=O)(=O)NC(=O)C1(C)CCN(C(=O)c2ccc3c(c2)OCO3)C1 (configuration not stated)	.	-5	.	-2	.	3
CN(C)CCCN(C(=O)/C=C/c1cccs1)c1nc2c(F)cccc2s1	-1	17	-5	57*	38	1
CCOc1ccccc1OCC(=O)NC1CCSc2ccccc21 (configuration not stated)	.	-1	5	-1	.	-7
CC(=O)N1/C(=C/c2ccc(N(C)C)cc2)C(=O)c2ccccc21	2	19	7	-2	45*	9
COc1ccc(NC(=O)Cn2c(=O)oc3ccccc32)cc1	.	-6	-2	-8	-5	12
CCC(=O)N1CCN(c2nc(CC)nc3sc4c(c23)CCCC4)CC1	.	-3	-3	0	-5	-11
Cn1ccn(CCCCCCn2ccn(C)c2=S)c1=S	.	-10	-8	0	.	1
Cc1ccc(S(=O)(=O)NC(=O)C2(C)CCN2C(=O)Cc2ccc(C(C)(C)C)cc2)cc1 (configuration not stated)	.	-5	.	-4	.	3
O=C(O)C1=C[C@H](c2coc3ccccc3c2=O)C[C@H](OCCCCO)O1	-3	2	-14	69*	1	-11
CC(C)c1ccc2[nH]c(O)c(N=NC(=O)c3ccc(CSc4nncn4C)cc3)c2c1	12	5	4	-2	45*	-8
COc1ccc(Cl)cc1C(Nc1cccnc1)c1ccc2cccnc2c1O (configuration not stated)	5	23*	-1	1	8	10
Cc1cc2c(cc1C)CSC(c1ccc3ccccc3c1O)SC2	7	-11	-1	-4	6	-3
CCCCNC(=O)C1(C)CCN1C(=O)c1cccc(OC(F)(F)F)c1 (configuration not stated)	.	-4	.	5	.	-1
CCOc1cc(OCC)cc(C(=O)N2CCC[C@H]2C(=O)N2CCC[C@H]2C(=O)N[C@H](C)c2ccccc2)c1	.	-3	.	-4	.	5
O=C(Nc1ccc([N+](=O)[O-])cc1)Nc1ccc(N2CCOCC2)c2nonc12	-8	-4	15	77*	25	-9
CSc1ncc(CN2CCCC(C(=O)Nc3ccc(-c4ccco4)cc3)C2)cn1 (configuration not stated)	.	35*	-5	1	14	8
Cc1ccc(N2C(=O)NC(NS(=O)(=O)c3ccccc3)(C(F)(F)F)C2=O)cc1 (configuration not stated)	.	3	0	6	5	-4
Oc1ccc(Nc2nc3ccccc3nc2Nc2ccc(O)cc2)cc1	11	57*	-5	0	1	15
COC(=O)c1cc(=O)n(Cc2ccc(OC)c(OC)c2)c(=Nc2ccc(F)cc2)s1	-7	3	-64	2	72*	-8
CN1CCN(C2Cc3ccccc3Sc3cc(C(F)(F)F)ccc32)CC1 (configuration not stated)	.	.	.	.	16	.
SMILES	TLR4 MyD88 comp	ABHD5 PLIN5 PPI	TLR9-MyD88 inh	Exocytosis inh	B2AR ag	NOD2-RIPK2 inh
CC1(C)c2ccccc2N2CCC(=O)NC21/C=C/c1ccco1 (configuration not stated)	-5	21	-11	0	4	3
C#CCOCCOCCOCCNc1nc(N2CCN(C(=O)CCCCCCCCCCNC(=O)Cn3cc(C[C@@H](C)O)nn3)CC2)nc(N2CCN(C(=O)CCCCCCCCCCNC(=O)[C@@H](CCC(=O)O)n3cc(CCCCCN)nn3)CC2)n1	.	20	3	7	28	2
CCOC(=O)c1ccc(N2C(=O)C=CC2=O)cc1	10	2	10	105*	12	1
O=C(N/N=C1\CCCc2c1[nH]c1ccc(Cl)cc21)c1ccncc1	.	12	-19	7	45*	1
O=C(/C=C/c1cccnc1)c1ccc(NC(=O)c2cccc(Br)c2)cc1	0	50*	0	1	8	15
Cc1ccc(-c2ccc(/C=C3\C(=O)ON=C3c3ccccc3)o2)c([N+](=O)[O-])c1	14	12	3	106*	18	3
CCOc1ccc(-n2c(N)c(C(=O)NCc3ccco3)c3nc4ccccc4nc32)cc1	-4	33*	0	-1	15	4
C#CCOCCOCCOCCNc1nc(N2CCN(C(=O)CCCCCCCCCCNC(=O)[C@H]([C@@H](C)CC)n3cc(CCCCCN)nn3)CC2)nc(N2CCN(C(=O)CCCCCCCCCCNC(=O)[C@H](CO)n3cc(CCCCCN)nn3)CC2)n1	.	39*	15	0	17	13
O=C(Nc1ccc2c(c1)OCCO2)C1c2ccccc2OCC(=O)N1CCc1c[nH]c2ccccc12 (configuration not stated)	.	1	.	-4	.	0
CCN1/C(=C/c2ccc3cc(C)ccc3[n+]2CC)Sc2ccc3sccc3c21	.	5	0	74*	.	-8
COC(=O)c1cc(NC(=O)CN(c2cccc(OC)c2)S(=O)(=O)c2ccccc2)ccc1Cl	1	-2	-8	9	14	-9
NC(=S)N/N=C1\CCSc2ccc(Cl)cc21	.	-6	.	73*	1	3
CCCCc1cn([C@@H](CCCCNC(=O)OC(C)(C)C)C(=O)N2CCN(C(=O)OC(C)(C)C)CC2)nn1	-24	-2	-3	103*	1	-6
Cc1ccc(Cl)cc1Nc1nc(N2CCOCC2)nc(N2CCOCC2)n1	.	1	5	0	3	-5
CC(Sc1nc2ccccc2[nH]1)C(=O)Nc1ccc2c(c1)OCCO2 (configuration not stated)	-4	1	9	-1	-5	3
CCN1/C(=C/C(C)=C/c2sc3ccccc3[n+]2CC)Sc2ccccc21	5	14	2	82*	-357	4
CCN(CC)c1ccc(/C=N/NC(=O)c2cccc(S(=O)(=O)Nc3ccccc3OC)c2)c(O)c1	7	5	21*	2	27	21*
CSc1ccc(CN2CCc3c([nH]c4ccccc34)C2)cc1	.	2	-16	49	-4	3
CCOC(=O)c1c2c(n(-c3ccc(OC)cc3)c1C)C(=O)C(=O)c1ccccc1-2	.	-56	-1	98*	12	-2
CCOC(=O)C1(CCOc2ccccc2)CCN(Cc2cccc(-n3cccn3)c2)CC1	1	-1	14	9	-17	-4
